Rows were chosen to be rich in hits. Some 19% of all compounds tested hit in one or more screens of this group.
ASM inhibitor: Inhibitors of Secretory Acid Sphingomyelinase (S-ASM): qHTS. Sphingomyelin phosphodiesterase (Homo sapiens), P17405. placental ASM, HMU-PC fluorogenic substrate, 60 min. AID 504937, 2011. Potency, µM (top dose mostly 57.5 µM), for the others: at the highest dose activity change, negative = inhibition, most hits filed as inhibitors. 340,000 compounds, 0.006% hits; also: potency is read from the fitted curve at half-maximal effect
Target sequence (P17405 47-631 limits assumed): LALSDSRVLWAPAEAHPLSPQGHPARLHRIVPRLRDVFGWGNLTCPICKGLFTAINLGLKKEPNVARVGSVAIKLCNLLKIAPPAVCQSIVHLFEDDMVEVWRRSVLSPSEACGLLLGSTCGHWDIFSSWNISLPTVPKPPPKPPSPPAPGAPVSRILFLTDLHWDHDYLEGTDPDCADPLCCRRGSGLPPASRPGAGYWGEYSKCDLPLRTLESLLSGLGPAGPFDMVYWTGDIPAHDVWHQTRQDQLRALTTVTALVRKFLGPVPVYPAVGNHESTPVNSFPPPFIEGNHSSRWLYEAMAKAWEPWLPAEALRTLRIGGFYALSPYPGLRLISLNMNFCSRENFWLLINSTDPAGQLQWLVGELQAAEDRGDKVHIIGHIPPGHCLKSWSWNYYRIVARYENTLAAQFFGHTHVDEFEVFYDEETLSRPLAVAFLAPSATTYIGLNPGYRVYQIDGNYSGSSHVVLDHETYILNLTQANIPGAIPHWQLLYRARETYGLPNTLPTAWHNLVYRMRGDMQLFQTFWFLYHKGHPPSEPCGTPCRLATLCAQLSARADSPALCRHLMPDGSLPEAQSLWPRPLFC
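Steps: dispense placental human ASM, pin compound, wait 10 min at room temperature, add HMU-PC0 substrate at 9 uM final, incubate 60 min at 37 °C, add stop solution raising pH to 10, read fluorescence.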
IL-1B inflam inh: qHTS for Inhibitors of Inflammasome Signaling: IL-1-beta AlphaLISA Primary Screen; activity change, % at 57.5 µM; 360,000 compounds, 4.7% hits; THP-1 LPS/ATP IL-1B secretion, AlphaLISA, 16 h; stronger effect = lower value; in the data active = activity change below about -50%; inconclusive = mostly about -30% to -49%; also: % is scaled to controls: 0 for no effect and ±100 for the full control effect
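Secreted IL-1B measured by AlphaLISA bead assay after 16 h compound exposure of THP-1 cells; compounds (final up to 57.5 uM) added 1 h before LPS (250 ng/mL) and ATP (1.25 mM) stimulation; lower signal means less secretion.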
TGFb SMAD3 inh: qHTS for Inhibitors of TGF-b; HepG2 CAGA-GFP TGF-b/SMAD3 reporter, GFP fluorescence, 18 h; TGF-beta stimulated, 500 pg/mL final; Potency, µM (highest dose often 46.1 µM), for the others: at the top dose activity, negative = inhibition, actives largely listed as inhibitors; 410,000 compounds, 1.2% hits; AID 588855, 2011; also: potency is read from the fitted curve at half-maximal effect; % is scaled to controls: 0 for no effect and ±100 for the full control effect; nearly all actives have a fitted effect of over 65% in size
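Using HEPG2 CAGA-GFP reporter cells at 1000 cells/well, we pinned test compounds, stimulated with recombinant TGF-beta (500 pg/mL final) and measured total well GFP after 18 h.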
HepG2 viability: qHTS for Inhibitors of TGF-b: Cytotox Counterscreen; HepG2 CAGA-GFP viability, ATP luminescence, 18 h; Potency, µM (top dose mostly 46.1 µM), for the others: at the highest dose activity change, negative = cytotoxicity, actives largely listed as cytotoxic; 410,000 compounds, 0.76% hits; AID 588856, 2011; also: potency is read from the fitted curve at half-maximal effect
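HepG2 CAGA-GFP cells (1000/well, DMEM with 1% FBS) received compound, then TGF-beta at 500 pg/mL final, and were incubated 18 hours at 37 degrees C. Viability was read by CellTiter-Glo luminescence. Media-only wells were set as complete cell-killing and DMSO as no toxicity.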
TDP1 cell CPT: qHTS for Inhibitors of human tyrosyl-DNA phosphodiesterase 1 (TDP1): qHTS in cells in presence of CPT | Potency, µM (series often up to 46.2 µM), for the others: at the top dose activity change, negative = growth inhibition, usual class: inhibitors | AID 686979, 2013 | 420,000 compounds, 12% hits | chicken DT40 Tdp1-/-;hTDP1 cells + 20 nM CPT, ATP luminescence, 48 h; also: potency is read from the fitted curve at half-maximal effect; % is scaled to controls: 0 for no effect and ±100 for the full control effect; nearly all actives have a fitted effect of over 55% in size
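Chicken DT40 Tdp1-/- cells complemented with human TDP1, 400 cells/well, exposed to compounds plus 20 nM camptothecin for at least 48 h at 37 C; viability read as ATP content by CellTiter-Glo luminescence.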
TDP1 cell noCPT: qHTS for Inhibitors of human tyrosyl-DNA phosphodiesterase 1 (TDP1): qHTS in cells in absence of CPT | 420,000 compounds, 15% hits | AID 686978, 2013 | Potency, µM (highest dose often 46.2 µM), for inactives: at the highest dose activity change, negative = growth inhibition, hits mostly inhibitors | DT40 Tdp1-/- hTDP1 cells, no CPT, ATP luminescence, 48 h; also: potency is read from the fitted curve at half-maximal effect; % is scaled to controls: 0 for no effect and ±100 for the full control effect; nearly all actives have a fitted effect of over 55% in size
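Camptothecin absent (DMSO only). Human TDP1-complemented DT40 knockout cells, 400 cells/well, 37 °C for minimum 48 hr; ATP measured via CellTiter-Glo, 30 min dark incubation, luminescence.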
Active calls of the source: *; i = inactive; ? = inconclusive; . = no result given; [ ] = remark or other dose. Unless noted, calls follow the shape of the dose curve; as a rule, active = well fitted curve in the direction sought with a large enough effect; inconclusive = small, poorly fitted or top-dose-only effect, or another doubt; inactive = no such curve, though single readings can be large; an effect the other way counts as inactive or inconclusive.

SMILES	ASM inhibitor	IL-1B inflam inh	TGFb SMAD3 inh	HepG2 viability	TDP1 cell CPT	TDP1 cell noCPT
S=C(NCCc1ccccc1)Nc1ccc(Cl)cc1	-2%	0	?	-45%	21µM*	4.6µM*
CC(=O)c1ccc(F)c(-c2cc(C)cc3c2OC(CNC(=O)C[C@@H]2C[C@@H](C)NC(=S)N2)C3)c1 (some centres not stated)	.	.	.	.	-13%[9.04 µM]	-18%
CCN(CC)S(=O)(=O)c1cc(-c2nn(C)c(=O)c3ccccc23)ccc1C	-1%	38	0%	-31%	23µM*	16µM*
COc1ccc(N=C2S/C(=C\c3cc(C)n(C)c3C)C(=O)N2CC(C)C)cc1	-22%	-2	-28%	-4%	?	18µM*
O=C(NC(=S)NC(c1ccccc1)c1ccncc1)c1ccccc1 (configuration not stated)	-2%	-79*	6%	-33%	15µM*	12µM*
CC1CCCCN1C(=O)CCNC(=O)Cn1cnc2ccccc2c1=O (configuration not stated)	3%	3	0%	-15%	-4%	1%
COC(=O)C1=C(C)NC(=O)/C1=C\N(C)C	1%	-3	-4%	-8%	5%	-3%
CC1=NN(C(=O)c2cc(C)nn2C)C(O)(C(F)(F)F)C1 (configuration not stated)	1%	16	-19%	3%	0.65µM*	0.92µM*
COC(=O)CCC(=O)NC(=S)Nc1sc(C)c(C)c1C(N)=O	-2%	5	11µM*	-36%	0.16µM*	0.15µM*
CCOc1ccc(-c2c(C(=O)N/N=C(\C)c3cccnc3)nnn2-c2nonc2N)cc1	2%	19	11%	6%	0%	17%
Cc1ccc([N+](=O)[O-])cc1NC(=O)C(C)Sc1nnc(C)n1CC1CCCO1 (configuration not stated)	-20%	6	8%	5%	1%	-7%
CC(C)c1ccc(S(=O)(=O)N2CCC(n3c(C(F)(F)F)nc4cccnc43)CC2)cc1	.	.	-1%	-1%	?	?
O=C(NCCc1ccccc1)C(=O)NCC(c1ccco1)S(=O)(=O)c1cccs1 (configuration not stated)	.	.	34%	2%	?	?
COc1cc(-c2noc(-c3cc(C(C)C)[nH]n3)n2)cc(OC)c1OC	.	.	-15%	-43%	?	21µM*
C/C(=N\NC(=O)c1cccc(Cl)c1)C1C(=O)c2ccccc2C1=O	-14%	0	-25%	-80%	0.92µM*	0.82µM*
Cc1ccc(Cn2c(CNC(=O)Cc3cccc([N+](=O)[O-])c3)nc3cccnc32)cc1	.	.	-21%	-8%	?	?
COCC1CCCCN1C(=O)c1ccc2nc(Cc3ccc(OC)c(OC)c3)oc2c1 (configuration not stated)	1%	77	-1%	7%	12µM*	?
Cc1ccsc1C(=O)N(Cc1cc2ccc(F)cc2nc1N1CCC(O)CC1)CC1CCCO1 (configuration not stated)	.	.	.	.	9%[9.04 µM]	-5%
Cc1c(C(=O)N2CCOCC2)oc2c1-c1nn(CC(=O)NCc3cccc(F)c3)cc1CC2	.	.	-27%	-10%	?	?
Cc1cccc2c(C(O)c3cn(C)c4ccccc34)c[nH]c12 (configuration not stated)	.	.	?	-35%	11µM*	16µM*
Cc1ccc(-c2noc(CSc3nnc(CCc4ccccc4)n3-c3ccccc3)n2)cc1	-17%	-12	?	-1%	16µM*	16µM*
Nc1nc(N)c2cc(Sc3ccc(Cl)cc3)ccc2n1	.	?	?	-114%	3.7µM*	1µM*
Cc1onc(-c2ccccc2Cl)c1-c1nc(-c2ccccn2)no1	-1%	-17	5%	-27%	?	16µM*
CCC[C@@H](CN1CCC[C@H]1CN1C(N)=NC[C@@H]1Cc1ccccc1)N1C[C@@H](Cc2ccccc2)N(CCc2ccc(Cl)c(Cl)c2)C1=N	-6%	-53*	-11%	5%	?	?
NC(=O)c1cc2ccc(O)cc2oc1=NCc1ccccc1	i	-11	73%	-35%	18µM*	?
SMILES	ASM inhibitor	IL-1B inflam inh	TGFb SMAD3 inh	HepG2 viability	TDP1 cell CPT	TDP1 cell noCPT
Cc1ccc(C(=O)Nc2ccc(-c3cn4cccnc4n3)cc2)cc1C	.	.	?	-61%	?	?
O=C(c1ccc(S(=O)(=O)NCc2ccco2)cc1)N1CCN(Cc2ccccc2F)CC1	.	-4	5%	2%	?	?
COc1ccc(C2=Nc3ccccc3NC(c3cccs3)=N2)cc1	.	.	-4%	5%	?	?
COCCNC(=O)C(c1ccc(C)o1)N(Cc1ccco1)C(=O)c1snc(C(N)=O)c1N (configuration not stated)	229%	15	25%	-5%	-9%	-12%
O=C(COc1ccccc1)Nc1nc(-c2ccc(S(=O)(=O)N3CCOCC3)cc2)cs1	-3%	-1	-8%	-26%	?	?
CCn1c2ccccc2c2nnc(SCCN3CCCCC3)nc21	0%	?	-16%	-47%	26µM*	?
COc1ccc(OC)c(/C(O)=C/C(=O)C(=O)Nc2cc(C)cc(C)c2)c1	-5%	53	1%	-22%	?	18µM*
O=C(c1ccco1)N1N=C(c2cccs2)CC1c1ccccc1O (configuration not stated)	0%	-12	?	-51%	18µM*	21µM*
